From PubChem BioAssay (NCI)
About 79,000 compounds went through this panel and 15% of them were active in at least one assay; those are over-represented in the sample as a whole. Activity calls are given as the source filed them. No stated cut-off is given here; in the data, active means growth inhibition above about 70%; inactive means the rest.

How the values were obtained:
[1] = NCI Yeast Anticancer Drug Screen. Data for the rad50 strain (AID 155);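 further: 0% = growth of vehicle-only cultures of the same strain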; details: S. cerevisiae rad50 strain growth inhibition; at 50.0 µM; hits give high values
In short: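 Growth of the mutant yeast was measured after compound exposure and referenced to vehicle-treated cultures.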

[2] = NCI Yeast Anticancer Drug Screen. Data for the mec2-1 strain (AID 157); details: S. cerevisiae mec2-1 strain, at 50.0 µM, hits give high values
In short: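 Compounds were applied to mec2-1 yeast cells. Their growth was then compared with that of vehicle-treated cultures to give growth inhibition.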

[3] = NCI Yeast Anticancer Drug Screen. Data for the sgs1 mgt1 strain (AID 161);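 further: 0% = growth of cultures given vehicle only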; details: S. cerevisiae sgs1 mgt1 strain, at 50.0 µM, hits give high values
In short: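 This yeast growth screen uses a strain with defined DNA-repair lesions; compound-treated growth is compared with vehicle-treated growth.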

[4] = NCI Yeast Anticancer Drug Screen. Data for the cln2 rad14 strain (AID 165);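 further: 0% = growth equal to vehicle treated cultures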; details: S. cerevisiae cln2 rad14 strain, at 50.0 µM, hits give high values
In short: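 Strain: cln2 rad14 yeast, altered in cell cycle control and DNA damage repair. Read-out: growth inhibition vs vehicle.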

[5] = NCI Yeast Anticancer Drug Screen. Data for the bub3 strain (AID 167); details: S. cerevisiae bub3 mutant strain, at 50.0 µM, hits give high values
In short: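 Whole-cell yeast assay. The mutant strain was incubated with compounds, and growth inhibition was determined by comparison with vehicle-treated cells.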

[6] = NCI Yeast Anticancer Drug Screen. Data for the mlh1 rad18 strain (AID 175); details: S. cerevisiae mlh1 rad18 strain growth inhibition; at 50.0 µM; hits give high values
In short: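 A repair-deficient yeast strain is exposed to test compound, and growth is scored relative to vehicle-treated controls.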

Measured: growth inhibition

CN1CSCC1C(=O)O (stereo unspecified)
inactive: [1] 13% | [2] -3.25% | [3] -8.45% | [4] -39.4% | [5] -9.1% | [6] 11.8%

O/N=C1\CCC2CCCCC12 (stereo unspecified)
inactive: [1] 27.5% | [2] 14.5% | [3] 2.55% | [4] 19.1% | [5] 1.05% | [6] 24.9%

CCCCSc1nc2ccc([N+](=O)[O-])cc2s1
inactive: [1] 40.6% | [2] -4.2% | [3] 37.5% | [4] 2.1% | [5] 4.45% | [6] 12.9%

CN(C)/N=C/c1cn(C)c(=O)n(C)c1=O
inactive: [1] 0.15% | [2] 3% | [3] 5.75% | [4] -5.55% | [5] -20.3% | [6] 1.85%

O=C(c1ccccc1)C(c1ccccc1)N(CCO)CCO (stereo unspecified)
inactive: [1] -9.8% | [2] -17.4% | [3] -2.85% | [4] -13.4% | [5] 20.6% | [6] -17.3%

Cc1cccc2nnc(CCCc3nnc4cccc(C)n34)n12
inactive: [1] -0.85% | [2] 1.85% | [3] -22.1% | [4] -34.4% | [5] -8.8% | [6] -6.3%

FC(F)(Br)C(F)(Cl)Br (stereo unspecified)
inactive: [1] 18.6% | [2] 18.8% | [3] 17.6% | [4] 17.4% | [5] 1.5% | [6] 24.7%

COc1ccc(C(c2cc3c(cc2O)OCO3)N2CCN(C(c3ccc(OC)cc3)c3cc4c(cc3O)OCO4)CC2)cc1 (stereo unspecified)
inactive: [1] 17.1% | [2] 0% | [3] 5.05% | [4] 15.1% | [5] -1.65% | [6] 19.8%

NN1CCOC1=O
inactive: [1] 1.4% | [2] -35.9% | [3] 11.7% | [4] -2.9% | [5] -14.1% | [6] -1.7%

CCOC(=O)CCCCCCCCCCCCC1C=CCC1 (stereo unspecified)
inactive: [1] -19.1% | [2] -41.4% | [3] -3.45% | [4] -28.6% | [5] -49.1% | [6] -21.3%

CC1CSC(C)C(=O)N1 (stereo unspecified)
inactive: [1] -11.2% | [2] -3.65% | [3] -5.75% | [4] 7.55% | [5] 15.8% | [6] 2%

CCOC#CCCOCc1ccccc1
inactive: [1] -28.9% | [2] -46.2% | [3] -5.25% | [4] -1.65% | [5] -11% | [6] -16.6%

CC(=O)OC(C)C(O)C(O)C(/C=C/C1CC=CC(=O)O1)OC(C)=O (stereo unspecified)
inactive: [1] 32.2% | [2] 9.45% | [3] 23.6% | [4] 10.6% | [5] 19.6% | [6] 11.8%

CN1CC(O)CN(C)C1=S
inactive: [1] -9.05% | [2] -8.2% | [3] 1.6% | [4] -34.6% | [5] -7.9% | [6] -5%

CC(C)(C)c1ccc(OC(=S)Nc2ccccc2)cc1
inactive: [1] -32.8% | [2] -6.25% | [3] -17.4% | [4] -17.2% | [5] -13.6% | [6] 2.5%

CN1c2ccccc2C(=O)NC12CCN(CC1COc3ccccc3O1)CC2 (stereo unspecified)
inactive: [1] 58.1% | [4] 62.9% | [5] 66.5% | [6] 66%
active: [2] 71.4% | [3] 82.4%

Cc1cccc(NC(=O)c2cccc([N+](=O)[O-])c2C(=O)O)c1C
inactive: [1] 4.8% | [2] 11.9% | [3] 3.75% | [4] -7.15% | [5] 25.6% | [6] 10.8%

Cc1cc(C)c(N(C)C(=O)CCC(=O)O)c(Br)c1
inactive: [1] 3.1% | [2] -3.05% | [3] -13.2% | [4] 0.05% | [5] 9% | [6] -6.45%

O=C(CBr)OCCC1CCCCC1
inactive: [1] 49.2% | [2] 4.7% | [3] 47.9% | [4] -36.5% | [5] 3.05% | [6] 32.5%

CCOC(=O)CCCN1CCC=C(C#N)C1
inactive: [1] 13% | [2] -2.2% | [3] 6.7% | [4] -7.7% | [5] 13% | [6] 7.85%

OC(CC1CCCCN1)c1cc2c(Cl)cc(Cl)cc2c2cc(C(F)(F)F)ccc12 (stereo unspecified)
inactive: [1] 68% | [2] 50.6% | [3] 42.5% | [4] 30.1% | [6] 52%
active: [5] 98.8%
